Experimental findings from PubChem BioAssay are described below.

Each structure is given as a SMILES string. Activity calls are given as the source filed them.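 How the source made its calls, unless noted: active means GFP response above 150% of the DMSO level; inconclusive means fewer than 70 events counted for a yeast strain; inactive means the rest.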

Test [1] can be described thus: hit retest on RPL19A-GFP reporter strain – cell-based, S. cerevisiae, flow cytometry, cherry picks, mother/daughter gates, confirmation (AID 2270;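 active means GFP response below 50% of the DMSO control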). Particulars: 3 h, at 10 µM, stronger effect = lower value, 100 = same GFP as DMSO wells. (A flow cytometer gives signals particle by particle.)
Test [2] in a line: yeast TOR pathway reporter LAP4-GFP change – cell-based, cherry picks, flow cytometry, mother/daughter gates, confirmation (AID 2271;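 active means GFP response above 150% of the DMSO control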;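 further: ratio of sample to DMSO plate mean so 100% equals DMSO level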). Particulars: S. cerevisiae LAP4-GFP strain, 3 h, at 10 µM, stronger effect = higher value, 100 means same as DMSO control.
Test [3] is described as follows: TOR pathway reporter MEP2-GFP, retest of hits – S. cerevisiae, flow cytometry GFP, cherry picks, confirmation (AID 2272;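 active means GFP response above 150% of the DMSO control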;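 further: ratio of well signal to plate DMSO mean so 100% equals DMSO level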). Conditions: S. cerevisiae MEP2-GFP strain, 3 h, at 10 µM, stronger effect = higher value.
Test [4] can be described thus: yeast AGP1-GFP fluorescence change, single-dose – cell-based, flow cytometry, S. cerevisiae, cherry picks, confirmation (AID 2273).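 Further: median GFP channel fluorescence over the whole cell population gate.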 Particulars: S. cerevisiae AGP1-GFP strain, 3 h, at 10 µM.
The nature of test [5]: TOR pathway CIT2 reporter hit retest – S. cerevisiae, GFP fusion, cherry picks, mother/daughter gates, confirmation (AID 2274). Particulars: S. cerevisiae CIT2-GFP strain, flow cytometry, 3 h, at 10 µM, stronger effect = higher value.
The nature of test [6]: reduced mouse 2C T cell binding to pMHC/ICAM-1 vesicles – MLPCN validation set, flow cytometry, LFA-1/ICAM-1 modulator project, pilot screen (AID 2523;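 active means response below a set limit, under 55% cells CD8-positive and vesicle-bound, and CD8 cells' 90th-percentile brightness under 279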;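 on vesicle binding response: mean PE anti-B7-1 fluorescence of CD8+ cells relative to row control; 100% = QL9-loaded vesicles with DMSO vehicle in the same plate row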). Conditions: 2C mouse CD8+ T cells, at 7 µM, stronger effect = lower value; double positive events: measured here: CD8+/vesicle+ event percentage.
The target in test [7] is Integrin beta-1 (Homo sapiens) + Integrin alpha-4 (Homo sapiens) (UniProt P13612+P05556). As to the kind of experiment: alpha4beta1 integrin LIBS antibody binding reduction – U937 cells, HUTS-21 mAb, flow cytometry, validation set, VLA-4 allosteric modulator project, pilot screen (AID 2674;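 active means inhibition above 50%, about 3 SD of the validation set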;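 further: antibody binding induced by the VLA-4 ligand LDV present at three times its Kd; 0% = LDV ligand with antibody and no compound and 100% = antibody without LDV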). Conditions: HUTS-21 LIBS mAb binding, at 6.7 µM, stronger effect = higher value, binding induced by LDV ligand.

Test [8] is described as follows: calorie-restriction mimetic ROS inhibitors, yeast – validation compound set, pilot screen (AID 2706;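 active means superoxide response below 65% of plate, a cut near 3 SD across the whole screen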;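 further: yeast exposed to compound for one week at 30 degrees C before staining; 100% = mean of all compound wells on the same plate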). Conditions: S. cerevisiae aging, superoxide DHE fluorescence; at 10 µM, stronger effect = lower value.
Test [9] addresses Beta-adrenergic receptor kinase 1 (Homo sapiens) (UniProt P25098). As to the kind of experiment: GRK2 binders displacing RNA aptamer, biochemical, validation, human GRK2, bead flow cytometry (AID 488806;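 active means aptamer binding inhibition above 30%, about 3 SD of noise from non-fluorescent compounds; inactive means inhibition at or below 30%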). Particulars: bead-bound GRK2, FAM-aptamer displacement, at 10 µM, stronger effect = higher value.
Test [10] addresses Beta-2 adrenergic receptor (Homo sapiens) (UniProt P07550). Description: agonist-induced loss of surface beta2AR – cell-based, FAP fluorogen, flow cytometry, validation set, pilot screen (AID 504459;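 active means percent response above 42, roughly 3 SD of non-fluorescent test compounds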;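 further: agonist-driven loss of surface beta2AR via internalization measured by FAP dye flow cytometry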). Particulars: Am2.2-beta2AR cells, at 10 µM, stronger effect = higher value.
Test [11] deals with AP-2 complex subunit beta (Homo sapiens) (UniProt P63010). Description: beta-arrestin/AP2 interaction blockers – biochemical, validation set, GST-AP2 beads, flow cytometry, pilot screen (AID 504541;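 active means inhibition above 54%, about 3 SD of non-fluorescent compounds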;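 further: AP2 carries R879A mutation and is captured from E. coli lysate; bead-bound FITC arrestin peptide fluorescence measuring arrestin peptide binding to AP2; 0% = DMSO wells and 100% = excess unlabeled arrestin peptide control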). Particulars: FITC arrestin peptide, at 10 µM, stronger effect = higher value, AP2 beta2 appendage fragment, R879A mutant.
The nature of test [12]: cytosolic pH regulators acting via V-ATPase – S. cerevisiae, pHLuorin, HTS validation (AID 504600; in the data active means response above about 15%;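 further: plate controls were DMSO for no effect and reference compound for full effect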). Particulars: V-ATPase proton transport, at 10 µM, stronger effect = higher value.
Test [13] deals with anti-desmoglein-3 scFv antibody binding to human DSG3. As to the kind of experiment: blockers of pathogenic pemphigus antibody–desmoglein-3 binding – biochemical, validation compound set, bead-based, flow cytometry, pilot screen (AID 588368;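 active means binding below the plate cutoff, the plate median minus 3 SD, with a reading above zero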;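 further: signal is the median channel fluorescence of bead-bound GFP antibody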). Particulars: Protein G beads, DSG3-Fc, scFv-GFP binding, at 10 µM, stronger effect = lower value.
Test [14] is described as follows: Nile Red efflux blockade in pump-expressing yeast – validation compound set, multiplex, phenotypic, pilot screen (AID 588506;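 active means efflux inhibition above 0.42, the validation set average plus 4 SD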;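 further: Nile Red retained in cells so higher fluorescence means more efflux inhibition; 0 = negative control wells and 1 = enniatin B 25 µM full block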). Conditions: S. cerevisiae pump-expressing triplex, Nile Red efflux flow cytometry; at 10 µM; stronger effect = higher value; the pumps come from Candida albicans.
The target in test [15] is ATP-binding cassette sub-family B member 6 (Homo sapiens) (UniProt Q9NP58). Description: blockers of ABCB6-driven porphyrin uptake – K562-ABCB6 cells, flow cytometry, validation set, pilot screen (AID 588550;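 active means inhibition above the screen-wide mean plus 3 SD, about 51%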;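 further: 0% = DMSO wells and 100% = benzethonium chloride 70 µM positive control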). Particulars: K562-ABCB6 porphyrin accumulation, 1 h, at 10 µM, stronger effect = higher value.
Test [16] can be described thus: AML differentiation inducers, ER-HoxA9 marrow cells – cell-based, GFP/MAC1 double positive, flow cytometry, validation set, primary screen (AID 588685;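 active means differentiation response of at least 50%, scaled between solvent and reference control, from cells with both markers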;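 further: compound exposure lasts four days before antibody staining and flow analysis; 0% = DMSO wells and 100% = 5 µM fulvestrant positive control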). Particulars: stronger effect = higher value, normalized: vehicle 0, fulvestrant 100.
Setting [17] is: measured here: daughter cell gate.
The mark [18] stands for this setting: measured here: mother cell gate.
[19] abbreviates: measured here: daughter cell gate response.
The mark [20] stands for this setting: measured here: mother cell gate response.

AP-2 complex subunit beta (Homo sapiens), sequence (P63010 whole entry, looked up, the tested form may be a part, one chain of several): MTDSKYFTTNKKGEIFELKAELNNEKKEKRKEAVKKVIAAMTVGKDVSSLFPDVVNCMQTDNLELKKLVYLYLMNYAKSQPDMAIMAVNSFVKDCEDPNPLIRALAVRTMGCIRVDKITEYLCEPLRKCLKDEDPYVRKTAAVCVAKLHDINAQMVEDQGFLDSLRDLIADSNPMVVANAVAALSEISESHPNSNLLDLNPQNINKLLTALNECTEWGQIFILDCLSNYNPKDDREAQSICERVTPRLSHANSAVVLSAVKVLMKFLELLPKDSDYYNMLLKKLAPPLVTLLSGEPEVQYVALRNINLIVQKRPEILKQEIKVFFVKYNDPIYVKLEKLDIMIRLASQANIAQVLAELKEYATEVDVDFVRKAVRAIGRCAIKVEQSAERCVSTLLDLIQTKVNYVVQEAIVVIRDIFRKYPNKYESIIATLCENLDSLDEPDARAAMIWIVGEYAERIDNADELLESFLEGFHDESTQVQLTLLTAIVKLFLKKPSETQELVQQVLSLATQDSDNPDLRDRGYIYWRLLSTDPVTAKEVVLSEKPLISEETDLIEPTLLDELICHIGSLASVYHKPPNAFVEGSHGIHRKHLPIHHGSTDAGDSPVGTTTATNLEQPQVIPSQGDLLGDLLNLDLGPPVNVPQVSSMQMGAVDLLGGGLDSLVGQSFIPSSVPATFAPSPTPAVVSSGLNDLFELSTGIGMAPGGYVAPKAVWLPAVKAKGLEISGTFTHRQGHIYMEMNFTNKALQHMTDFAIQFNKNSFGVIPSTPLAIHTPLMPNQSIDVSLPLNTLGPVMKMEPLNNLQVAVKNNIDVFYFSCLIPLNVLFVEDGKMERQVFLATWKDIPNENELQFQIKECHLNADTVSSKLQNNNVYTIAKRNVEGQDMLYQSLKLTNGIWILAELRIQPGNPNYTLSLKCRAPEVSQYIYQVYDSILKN
Beta-adrenergic receptor kinase 1 (Homo sapiens), sequence (P25098 whole entry, looked up): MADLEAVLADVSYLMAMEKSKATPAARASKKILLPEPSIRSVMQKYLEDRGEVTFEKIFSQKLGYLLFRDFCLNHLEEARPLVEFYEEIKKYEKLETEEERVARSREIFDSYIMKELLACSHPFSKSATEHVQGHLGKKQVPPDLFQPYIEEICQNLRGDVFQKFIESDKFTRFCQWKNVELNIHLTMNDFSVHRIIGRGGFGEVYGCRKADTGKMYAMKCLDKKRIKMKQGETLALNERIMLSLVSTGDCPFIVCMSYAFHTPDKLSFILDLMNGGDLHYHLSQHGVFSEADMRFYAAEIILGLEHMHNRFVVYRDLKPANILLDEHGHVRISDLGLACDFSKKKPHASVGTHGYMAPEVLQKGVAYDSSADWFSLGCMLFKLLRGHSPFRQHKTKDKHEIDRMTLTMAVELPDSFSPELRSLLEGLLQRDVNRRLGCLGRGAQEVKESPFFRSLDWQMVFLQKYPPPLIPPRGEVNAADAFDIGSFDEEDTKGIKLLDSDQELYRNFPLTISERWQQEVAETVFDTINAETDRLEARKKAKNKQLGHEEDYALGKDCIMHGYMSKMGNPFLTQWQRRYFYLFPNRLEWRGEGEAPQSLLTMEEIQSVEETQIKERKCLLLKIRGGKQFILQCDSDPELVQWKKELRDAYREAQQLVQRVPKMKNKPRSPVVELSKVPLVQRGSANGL
ATP-binding cassette sub-family B member 6 (Homo sapiens), sequence (Q9NP58 whole entry, looked up): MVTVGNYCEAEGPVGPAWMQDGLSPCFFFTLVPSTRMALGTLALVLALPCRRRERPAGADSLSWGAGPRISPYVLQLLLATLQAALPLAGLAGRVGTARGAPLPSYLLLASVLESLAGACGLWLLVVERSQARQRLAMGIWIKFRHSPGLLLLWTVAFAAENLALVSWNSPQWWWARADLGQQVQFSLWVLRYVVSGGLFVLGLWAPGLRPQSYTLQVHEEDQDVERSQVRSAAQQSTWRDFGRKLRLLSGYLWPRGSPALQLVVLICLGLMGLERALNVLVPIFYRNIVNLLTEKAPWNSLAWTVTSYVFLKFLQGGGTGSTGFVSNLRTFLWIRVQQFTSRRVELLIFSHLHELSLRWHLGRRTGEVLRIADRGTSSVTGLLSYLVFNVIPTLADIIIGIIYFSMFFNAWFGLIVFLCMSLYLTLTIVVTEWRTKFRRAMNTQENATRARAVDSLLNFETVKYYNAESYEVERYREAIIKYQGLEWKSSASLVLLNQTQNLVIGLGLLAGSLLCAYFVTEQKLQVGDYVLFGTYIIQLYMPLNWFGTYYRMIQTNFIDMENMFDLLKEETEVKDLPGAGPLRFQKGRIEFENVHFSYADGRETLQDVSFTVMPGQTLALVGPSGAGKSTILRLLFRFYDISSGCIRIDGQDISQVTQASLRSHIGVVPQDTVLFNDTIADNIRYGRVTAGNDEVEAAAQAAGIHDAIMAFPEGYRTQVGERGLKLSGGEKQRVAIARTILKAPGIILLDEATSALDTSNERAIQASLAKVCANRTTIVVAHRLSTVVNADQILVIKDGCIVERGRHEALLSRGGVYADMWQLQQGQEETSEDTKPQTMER
Beta-2 adrenergic receptor (Homo sapiens), sequence (P07550 whole entry, looked up): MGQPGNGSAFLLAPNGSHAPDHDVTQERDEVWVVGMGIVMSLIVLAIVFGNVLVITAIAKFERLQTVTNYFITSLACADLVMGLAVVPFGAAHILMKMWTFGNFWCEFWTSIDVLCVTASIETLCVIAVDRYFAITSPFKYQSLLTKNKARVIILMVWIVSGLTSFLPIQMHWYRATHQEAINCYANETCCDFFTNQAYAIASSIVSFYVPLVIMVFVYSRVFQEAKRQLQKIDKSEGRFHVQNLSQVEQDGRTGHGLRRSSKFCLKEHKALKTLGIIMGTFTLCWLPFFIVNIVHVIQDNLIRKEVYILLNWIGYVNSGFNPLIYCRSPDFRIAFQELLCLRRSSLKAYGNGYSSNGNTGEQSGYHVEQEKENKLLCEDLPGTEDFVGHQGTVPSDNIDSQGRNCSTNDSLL
Integrin beta-1 (Homo sapiens) + Integrin alpha-4 (Homo sapiens), sequence (P05556 whole entry, looked up): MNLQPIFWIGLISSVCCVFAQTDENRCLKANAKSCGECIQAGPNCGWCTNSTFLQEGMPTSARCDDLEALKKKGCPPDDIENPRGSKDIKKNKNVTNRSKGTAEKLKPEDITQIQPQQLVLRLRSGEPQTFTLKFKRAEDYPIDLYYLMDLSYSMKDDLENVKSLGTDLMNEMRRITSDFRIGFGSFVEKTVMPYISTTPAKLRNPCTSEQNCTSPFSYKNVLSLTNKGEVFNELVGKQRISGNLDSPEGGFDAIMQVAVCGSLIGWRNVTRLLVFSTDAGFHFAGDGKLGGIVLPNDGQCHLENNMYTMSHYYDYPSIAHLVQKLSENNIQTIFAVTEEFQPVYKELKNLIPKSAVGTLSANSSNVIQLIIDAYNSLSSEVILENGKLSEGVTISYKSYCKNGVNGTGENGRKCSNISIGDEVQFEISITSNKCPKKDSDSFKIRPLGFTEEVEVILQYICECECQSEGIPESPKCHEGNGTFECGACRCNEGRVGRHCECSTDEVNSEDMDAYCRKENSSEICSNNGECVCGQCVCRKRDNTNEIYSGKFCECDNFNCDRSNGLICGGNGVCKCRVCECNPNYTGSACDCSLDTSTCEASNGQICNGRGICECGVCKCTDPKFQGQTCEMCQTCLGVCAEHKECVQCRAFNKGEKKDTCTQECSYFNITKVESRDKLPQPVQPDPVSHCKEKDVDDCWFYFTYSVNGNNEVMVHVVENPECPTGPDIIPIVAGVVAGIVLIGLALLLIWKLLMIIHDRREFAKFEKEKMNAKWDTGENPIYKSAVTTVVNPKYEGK
Integrin beta-1 (Homo sapiens) + Integrin alpha-4 (Homo sapiens), sequence (P13612 whole entry, looked up): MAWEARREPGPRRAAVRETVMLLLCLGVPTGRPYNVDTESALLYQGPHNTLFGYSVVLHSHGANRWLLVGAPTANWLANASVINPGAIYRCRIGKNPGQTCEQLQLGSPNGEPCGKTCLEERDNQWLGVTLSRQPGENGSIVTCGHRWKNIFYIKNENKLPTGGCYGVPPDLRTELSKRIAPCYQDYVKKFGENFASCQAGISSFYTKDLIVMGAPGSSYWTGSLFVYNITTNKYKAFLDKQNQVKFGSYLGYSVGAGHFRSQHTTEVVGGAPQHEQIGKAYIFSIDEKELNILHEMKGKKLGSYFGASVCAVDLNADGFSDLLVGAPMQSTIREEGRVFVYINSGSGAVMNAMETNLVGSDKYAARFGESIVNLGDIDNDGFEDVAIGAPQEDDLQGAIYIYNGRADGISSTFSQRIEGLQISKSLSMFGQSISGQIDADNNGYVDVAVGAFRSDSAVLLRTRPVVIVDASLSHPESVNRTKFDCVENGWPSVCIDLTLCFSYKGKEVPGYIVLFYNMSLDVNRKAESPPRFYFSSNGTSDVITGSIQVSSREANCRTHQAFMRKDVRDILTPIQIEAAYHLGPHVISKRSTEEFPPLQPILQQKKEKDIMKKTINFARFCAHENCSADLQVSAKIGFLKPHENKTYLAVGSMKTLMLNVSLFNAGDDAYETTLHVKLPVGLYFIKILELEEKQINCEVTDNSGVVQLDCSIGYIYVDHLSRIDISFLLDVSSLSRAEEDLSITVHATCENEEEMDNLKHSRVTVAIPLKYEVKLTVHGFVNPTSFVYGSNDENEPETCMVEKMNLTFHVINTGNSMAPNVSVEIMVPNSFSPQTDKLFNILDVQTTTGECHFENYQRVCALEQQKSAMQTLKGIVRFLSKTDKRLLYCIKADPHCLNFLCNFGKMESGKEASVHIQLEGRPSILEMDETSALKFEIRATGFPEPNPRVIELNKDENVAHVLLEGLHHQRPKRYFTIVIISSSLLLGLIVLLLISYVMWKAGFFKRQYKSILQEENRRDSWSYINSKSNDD

As for `CCN(CC)c1ccc2cc(C(=O)O)c(=O)oc2c1`, the GFP response vs DMSO was 95.1% (inactive) in test [1], 89.9% in test [1] (setting [17]), 94.2% in test [1] (setting [18]) and 110% (inactive) in test [3]. Further, the GFP response relative to DMSO in [2] was 126% (inactive). For the same molecule, the GFP response, % of DMSO in [4] was 105% (inactive); in [5] it was 94.4% (inactive).
For the molecule `Cc1cc(NCCOCCO)n2ncc(-c3ccc(Cl)cc3)c2n1`, the GFP response vs DMSO is 94.3% (inactive) in test [1], 93.1% in test [1] (setting [17]), 89.1% in test [1] (setting [18]) and 106% (inactive) in test [3]. In addition, the GFP response relative to DMSO in [2] is 100% (inactive). Further, the GFP response, % of DMSO in test [4] is 105% (inactive); in [5] it was 102% (inactive); in test [5] (setting [17]) it was 102%; in test [5] (setting [18]), 96.8%.
With `Cc1c(/C=N/Nc2ccc(C(=O)O)cc2)c2ccccc2n1C`, the GFP response vs DMSO in [1] is 96.2% (inactive); in [1] (setting [17]) it was 91.3%; in test [1] (setting [18]), 95.8%; in test [3], 103% (inactive). The GFP response relative to DMSO in test [2] was 105% (inactive). Also, the GFP response, % of DMSO in test [4] was 95.5% (inactive); in test [5], 91.7% (inactive); in test [5] (setting [17]), 81.6%; in test [5] (setting [18]), 82.6%.
As to `Oc1ccc(COCc2ccccc2)c2cccnc12`, the GFP response vs DMSO in [1] is 98% (inactive); in test [1] (setting [18]), 93.8%; in test [3], 114% (inactive). The GFP response relative to DMSO in test [2] was 149% (inactive); in [2] (setting [19]), 138%; in [2] (setting [20]), 152%. Further, the GFP response, % of DMSO was 98.6% (inactive) in test [4], 95.8% (inactive) in [5], 101% in test [5] (setting [17]) and 91.5% in test [5] (setting [18]). For the same molecule, the double positive events in test [6] was 65.9%. In addition, the vesicle binding response in [6] is 129% (inactive). Besides, the inhibition (commonly the change of the read-out against control, counted positive when it falls) is -0.43% (inactive) in test [7], -1% (inactive) in test [11] and 1% (inactive) in test [15]. The superoxide response (% of plate) in test [8] is 75.4% (inactive). Moreover, the aptamer binding inhibition in [9] is 0% (inactive). For the same molecule, the response was -7.8% (inactive) in test [10] and 2.93% (inactive) in test [12]. Moreover, the binding (% of control) in [13] is 101% (inactive). Moreover, in test [14], the efflux inhibition (fraction of control) is 0.12 (inactive). In test [16], the differentiation response is 40.8% (inactive).
In the case of `O=C(Nc1cccc(F)c1)c1ccccc1`, the GFP response vs DMSO is 99.4% (inactive) in test [1] and 103% (inactive) in test [3]. In addition, the results for the GFP response relative to DMSO in test [2], in test [2] (setting [19]) and in [2] (setting [20]) were 97% (inactive), 97.5% and 96.2%, respectively. Also, the GFP response, % of DMSO in [4] was 95.9% (inactive); in test [5], 98.8% (inactive); in test [5] (setting [17]) it was 99.2%; in test [5] (setting [18]), 88.2%.
As to `Nc1ccc(-c2c3ccc(=O)cc-3oc3cc(O)ccc23)cc1C(=O)O`, the GFP response vs DMSO was 103% (inactive) in test [1], 96.4% in [1] (setting [17]), 104% in test [1] (setting [18]) and 248% (active) in test [3]. In addition, the GFP response relative to DMSO in test [2] was 150% (active). Also, the GFP response, % of DMSO is 107% (inactive) in test [4] and 140% (inactive) in test [5].
On to `O=C(c1cccc(COc2ccc(Cl)cc2Cl)c1)N1CCN(c2ccccn2)CC1`, for which the GFP response vs DMSO was 80% (inactive) in [1], 83.6% in test [1] (setting [17]) and 103% (inactive) in [3]. Also, the GFP response relative to DMSO in test [2] is 114% (inactive); in test [2] (setting [19]), 107%; in [2] (setting [20]), 117%. The GFP response, % of DMSO was 86.6% (inactive) in [4], 95.9% (inactive) in test [5], 90.2% in [5] (setting [17]) and 95.6% in [5] (setting [18]).
